Shown are actives, neighbours in structure and some others; about 27% of the full set was active somewhere.
sEH activator = activators of human soluble epoxide hydrolase; purified human sEH enzymatic activity, activator screen; 91,000 tested, 0.04% active; P34913; activation, % at 2 µM; in the data active means activation above about 37%
Target sequence (P34913 whole entry, looked up): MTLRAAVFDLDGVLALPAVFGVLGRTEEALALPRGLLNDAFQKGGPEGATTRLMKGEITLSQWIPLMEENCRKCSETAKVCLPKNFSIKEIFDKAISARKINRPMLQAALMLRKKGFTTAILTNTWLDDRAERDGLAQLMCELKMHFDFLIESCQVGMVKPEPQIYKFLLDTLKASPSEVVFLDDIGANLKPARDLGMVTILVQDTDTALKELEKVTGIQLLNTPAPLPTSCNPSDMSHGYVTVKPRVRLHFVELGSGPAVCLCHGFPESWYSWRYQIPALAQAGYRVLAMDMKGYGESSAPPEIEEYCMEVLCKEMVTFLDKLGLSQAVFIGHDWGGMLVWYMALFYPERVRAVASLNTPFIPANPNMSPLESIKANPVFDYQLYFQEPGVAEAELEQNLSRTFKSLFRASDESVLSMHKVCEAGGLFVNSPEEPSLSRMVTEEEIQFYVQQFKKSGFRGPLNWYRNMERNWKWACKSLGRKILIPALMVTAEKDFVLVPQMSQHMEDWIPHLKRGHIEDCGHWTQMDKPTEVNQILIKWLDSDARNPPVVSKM
CYP2C9 inhib = blocks human cytochrome P450 2C9 | inhibition, % at 5 µM | 96,000 tested, 20% active | P11712 | CYP2C9 Supersomes, luciferin-H conversion, luminescence;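 active means blocking of liver enzyme CYP2C9 beyond about 50% at 5 µM, limit read from the data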
CYP2C19 activ = increases human CYP2C19 enzyme activity; P33261; recombinant CYP2C19, luciferin-H EGE luminescence; active compounds read high; 0 = fully inhibited enzyme, 1 = untreated enzyme; activation factor at 5 µM; 96,000 tested, under 10 active; AID 1025;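 active means activation factor of at least 2 at 5 µM in the primary screen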;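 further: 0 = wells with 2.5 mM tranylcypromine and 1 = vehicle-only wells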
CYP2C19 inhib = blocks human cytochrome P450 2C19; P33261; CYP2C19 Supersomes, luciferin-H EGE luminescence, 30 min; inhibition, % at 5 µM; 96,000 tested, 21% active;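 active means CYP2C19 inhibition above a set limit at 5 µM in the primary screen, cut at about 50% in these data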;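 further: plate controls were negative control wells for no effect and 2.5 mM tranylcypromine positive control for full effect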
CYP2C9 activ = activators of human CYP2C9; P11712; AID 1024; recombinant CYP2C9, luciferin-H conversion, luminescence; active compounds read high; factor 1 = untreated enzyme, 0 = blocked; activation factor at 5 µM; 96,000 tested, 1.4% active;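 active means activation factor of 2 or more for CYP2C9 at a 5 µM dose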;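 further: 0 = sulfaphenazole-blocked wells and 1 = vehicle-only wells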
sEH inh = blocks human soluble epoxide hydrolase activity | inhibition, % at 2 µM | 91,000 tested, 0.34% active | recombinant human sEH enzymatic activity assay | AID 707 | P34913; in the data active means inhibition above about 80%
Starred values were filed as active, the others as inactive; nt = no result given.

SMILES | sEH activator | CYP2C9 inhib | CYP2C19 activ | CYP2C19 inhib | CYP2C9 activ | sEH inh
CCOC(=O)C1=C(C)NC(SCC(N)=O)=C(C#N)C1c1cccs1 (stereo unspecified) | -8.0 | 51.5* | 0.5 | 51.7* | 0.5 | 7.7
Cn1c(CO)cnc1SCc1c(Cl)cccc1Cl | 9.9 | 21.0 | 0.2 | 81.7* | 0.8 | -8.8
Cc1ccc(-c2csc(N(Cc3ccccc3)C(=O)COc3ccccc3)n2)cc1 | -2.0 | 31.2 | 0.9 | 7.1 | 0.7 | 2.9
CCn1cc(C(=O)NCC2CCCO2)c(=O)c2cc(S(=O)(=O)N(C)C)ccc21 (stereo unspecified) | 17.1 | nt | nt | nt | nt | -17.4
CCOC(=O)c1[nH]c2ccc(OCC)cc2c1NC(=O)CN1CCCC(C)C1 (stereo unspecified) | -1.8 | 59.6* | 0.2 | 77.6* | 0.4 | 3.6
Cn1nc(C(F)(F)F)c(C(=O)Nc2ccc(F)cc2F)c1Sc1ccc(C(F)(F)F)cc1 | 2.2 | 34.0 | 0.3 | 69.0* | 0.7 | -0.4
CC(C)CCN(C(=O)CNC(=O)c1ccco1)C(C(=O)NC1CCCCC1)c1ccco1 (stereo unspecified) | 4.6 | 51.4* | 0.3 | 70.1* | 0.5 | -3.5
O=C(Cn1cnc2c(nnn2Cc2ccc(F)cc2)c1=O)NCc1ccco1 | -3.8 | nt | nt | nt | nt | 1.8
Cc1ccc(NC(=O)CNc2ccc(OC(C)C)cc2)cc1 | -3.7 | 70.2* | 0.7 | 32.9 | 0.3 | 3.9
Cc1ccc(NS(=O)(=O)c2cc(C(N)=O)ccc2C)cc1 | -5.3 | 67.2* | 0.1 | 93.9* | 0.3 | 3.1
CC(NS(=O)(=O)c1ccc(CCC(=O)NCc2cccnc2)cc1)c1ccccc1 (stereo unspecified) | -4.7 | 71.0* | 0.4 | 58.0* | 0.3 | 6.5
Cc1noc(NS(=O)(=O)c2ccc(NC(=O)c3cnc4n(c3=O)CCS4)cc2)c1C | 4.0 | nt | nt | nt | nt | -1.1
COc1ccc(OC)c(NC(=O)C2CCCC2)c1 | 2.5 | -7.3 | 0.7 | 28.8 | 1.1 | -1.8
Cc1ccc(C(=O)CSc2nc3ccccc3o2)cc1 | 6.3 | 7.5 | 0.8 | 24.8 | 0.9 | -7.1
N/C(=N\OS(=O)(=O)c1cc(Cl)ccc1Cl)c1ccncc1 | 0.1 | 47.9 | 0.6 | 37.8 | 0.5 | 0.2
CCCCNC(=O)c1ccc(CS(=O)(=O)c2cccc(C(F)(F)F)c2)o1 | -9.9 | -30.4 | 0.3 | 70.9* | 1.3 | 11.7
COc1ccc(-c2nc(CS(=O)CC(=O)NCCCN3CCCC3)c(C)o2)cc1OC (stereo unspecified) | 7.7 | -2.9 | 1 | 4.8 | 1 | -7.1
COc1ccc2c(C(=O)CN3CCC(C)CC3)c[nH]c2c1 | 2.8 | 14.0 | 0.9 | 13.7 | 0.9 | -5.6
Cc1nc(N2CCN(Cc3ccccc3)CC2)nc2c1C(=O)CCC2 | 9.7 | 32.7 | 0.5 | 54.8* | 0.7 | -8.0
O=C(CN(c1ccc(F)cc1)S(=O)(=O)c1ccc2c(c1)OCCO2)Nc1ccc2c(c1)OCO2 | 6.8 | 25.7 | 0.9 | 10.7 | 0.7 | -7.7
O=C(NCCCn1ccnc1)Nc1ccc(Cl)cc1 | -2.2 | 98.4* | 0 | 97.1* | 0 | 1.0
CCOC(=O)C1CCCN(C(=O)Cn2nc(CC)n3c(cc4sccc43)c2=O)C1 (stereo unspecified) | nt | 44.9 | 0.2 | 83.8* | 0.6 | nt
CCN1CCN(CC(=O)Nc2cccc(C)c2)C(=O)C1=O | 1.4 | nt | nt | nt | nt | -2.3
CCCc1cc(N2CCCC(C(=O)NCC)C2)n2ncnc2n1 (stereo unspecified) | -0.6 | 3.7 | 1 | -0.6 | 1 | 2.0
COc1ccc(N(CC(=O)NCc2cccs2)S(=O)(=O)c2cccnc2)cc1 | 10.2 | 63.9* | 0.2 | 84.4* | 0.4 | -11.0
O=c1nc2ccccc2c2n1CC(CN1CCN(c3cccc(Cl)c3)CC1)N2 (stereo unspecified) | 0.2 | -30.5 | 1.2 | -15.2 | 1.3 | 1.9
c1ccc(-n2ncc3c(NCCN4CCOCC4)ncnc32)cc1 | 7.2 | 51.9* | 0.7 | 28.6 | 0.5 | -6.0
CCCC1C2CN(C(C)C)CC=C2C(C#N)=C(N)C1(C#N)C#N (stereo unspecified) | -3.5 | -18.3 | 0.9 | 5.8 | 1.2 | 5.1
Cc1ccc(NC(=O)c2ccco2)c(NC(=O)Cc2cccs2)c1 | -13.7 | 1.8 | 0.8 | 15.4 | 1 | 11.3

Screening data from PubChem BioAssay.
